SMILES strings stand for the structures. The whole screen tested about 410,000 compounds, of which about 5,000 (1.2%) were called active. Roughly 13% stayed inconclusive and do not appear here. The call rests on the fitted dose curve; in most records, active means well fitted inhibition curve with a large enough effect; inconclusive means small, poorly fitted or top-dose-only effect; inactive means no such curve, though single readings can be large or run the other way. The list comes from a sample in which actives are over-represented; it also holds similar structures and randomly drawn compounds. Where a call stands in place of a potency, no number is given.
Potency means the concentration at half of the fitted maximal effect.

This assay can be described thus: qHTS for Inhibitors of TGF-b. Further: nearly all actives have a fitted effect of over 65% in size. The note with it: HepG2 CAGA-GFP TGF-b/SMAD3 reporter, GFP fluorescence, 18 h, TGF-beta stimulated, 500 pg/mL final; series mostly up to 46.1 µM. An excerpt:
TGF-b is a main component in the TGF-b signaling pathway which plays diverse roles in cellular and development pathways. TGF-b is the mediated by the transcription factors Smads. Although the Smad-dependent pathway is the primary canonical TGF-b signaling node, TGF-b1 can also activate alternative signaling pathways, including those involving MAPK (ERK, JNK and p38). This interaction may mediate or enhance Smad-dependent responses, or can exert Smad-independent effects. The complexity of this signaling cascade allows the TGF-b superfamily to perform unique, overlapping or redundant functions. We believe that targeting the TGF-beta pathway at the Smad-transcription factor level may eliminate the consequences of disrupting the entire pathway and offer specificity without affecting other signaling pathways. Smad3 is the primary transducer of TGF-b's signals and Smad3 regulates many functions attributed to TGF-b signaling. We hypothesize that Smad3 inhibitors will selectively eliminate Smad3-specific TGF-beta signals without undesired off-target effects. We aim to identify Smad3-small molecule antagonists using a quantitative high throughput screening (qHTS) approach.
A high-throughput assay was developed to screen the NIH Molecular Libraries Small Molecule Repository (MLSMR). This is a cell based assay, where TGF-b is tagged with GFP. A counterscreen is run that looks at cytotoxicity (please see summary AID).
MH087449NIH Chemical Genomics Center [NCGC]
NIH Molecular Libraries Probe Centers Network [MLPCN]
Assay Submitter (PI): Sushil Rane, National Institute of […]
Suspensions of trypsinized HEPG2 CAGA-GFP cells were dispensed into white, tissue culture-treated, solid 1536-well plates at 5uL/well (1000 cells/well final concentration) in DMEM medium supplemented with 1% FBS. Plates were incubated at 37 degrees C for 2 hours, after which 23 nL of compounds or DMSO were delivered to each well using a pin tool. One uL of recombinant TGF-beta in DMEM (1% FBS) was then dispensed (500 pg/mL final concentration), and plates were incubated at 37 degrees C for 18 hours. The plates were measured on an Acumen eX3 Explorer plate reader for GFP fluorescence (ex488/em500-530). GFP values were calculated by determining the mean GFP fluorescence of individual cells, and compiling these values for each well to determine a total well GFP signal. The %Activity was determined from the corrected fluorescence values. A titration of the known TGF-B inhibitor SB431542 was included to monitor plate performance, while unstimulated HEPG2 (-TGF-B) control wells were used to normalize %Activity of identified inhibitors; unstimulated wells corresponded to 100%Activity (full inhibition), while stimulated cell controls (+DMSO) were used to normalize 0%Activity (no inhibition).
Concentration-response curves were fitted to the signals arising from the resulting fluorescence. The concentration-effect curves were then classified based on curve quality (r2), response magnitude and degree of measured activity, and compounds were subsequently categorized based on their curve class.
On the technique in general: Quantitative high-throughput screening tests each substance at several concentrations.
As for `C[C@]12CC[C@H](O)C[C@H]1CC[C@@H]1C2CC[C@]2(C)[C@@H](C3=CC(=O)OC3)[C@@H](O)C[C@]12O` (some centres not stated), the Potency was 11.2 µM (active).
Consider `C[C@]12CCC3C(CC[C@H]4C[C@@H](O)CC[C@]34C)C1CC[C@@H]2O` (some centres not stated), for which the Potency result was “inactive”.
For `CN1CCN(/N=C/c2c[nH]c3ccccc23)CC1`, the Potency entry was “inactive”.
Then `COc1ccc(NC(=O)N2Cc3ccccc3-n3nncc3C2)cc1`, with “inactive”.
Take `O=c1c2ccccc2nc(/C=C/c2ccc(F)cc2)n1-c1ccccc1O`: the Potency was 10 µM (active).
As for `COc1cc(C2c3cc4c(cc3C(O)C3COC(=O)C23)OCO4)cc(OC)c1OC` (configuration not stated), the entry is “inactive”; as for `CN(C)CCN(CC1CCCN(Cc2ccccc2F)C1)C(=O)Cc1ccc(F)c(F)c1` (configuration not stated), “inactive”; as for `CN(C)P(=S)(Nc1ccccc1)C(Cl)(Cl)Cl` (configuration not stated), “inactive”.
Then `O=c1[nH]c(CN2CC=C(c3ccccc3)CC2)nc2scc(-c3cccs3)c12`, with “inactive”.
On to `CO[C@H]1[C@@H](O)[C@@H](C)O[C@H](O[C@H]2[C@H](Oc3cccc4c(O)c5c(=O)oc6ccc(C)c7c(=O)oc(c34)c5c67)O[C@H](C)[C@H](O)[C@@H]2O)[C@@H]1O`, for which the Potency entry is “inactive”.
For the molecule `Cc1nc2ccccc2c(=O)n1-c1ccc(Cl)cc1Cl`, the Potency result was “inactive”.
As to `CN(C)/C=C(\C=[N+](C)C)c1[nH]ncc1[N+](=O)[O-]`, the Potency entry was “inactive”.
For the molecule `COC1C(O)C(C)OC(OC2CCC3(C=O)C(CCC4C3CCC3(C)C(C5=CC(=O)OC5)CCC43O)C2)C1O` (configuration not stated), the Potency is 0.355 µM (active).
Consider `Cc1nc2ccccn2c1P(=S)(N1CCCCC1)N1CCCCC1`, for which the Potency entry is “inactive”.
Then `CC(=O)Nc1ccc(CC#N)cc1`, with “inactive”; and `C[C@H]1CN([C@@H](C)CO)C(=O)CCCn2nncc2CO[C@H]1CN(C)C(=O)Oc1ccccc1`, with “inactive”; and `c1ccc(N2Cc3ccccc3-n3nncc3C2)nc1`, with “inactive”.
For the molecule `CCCCC(=O)N/N=C/c1c(O)n(CC)c(=S)n(CC)c1=O`, the Potency is 22.4 µM (active).
As for `CC(C)(C)c1ccc(CN2C(=O)CN=C(c3ccccc3)c3ccccc32)cc1`, the Potency was 11.2 µM (active).
`CCOC(=O)C(O)(c1ccc(N=Cc2ccccc2O)c(C)c1)C(F)(F)F` (configuration not stated): the Potency result is “inactive”.
Consider `O=C1C2CCN(CC2)C1(CO)CO`, for which the Potency entry is “inactive”.
For the molecule `CC1(C)Cc2c(C#N)c(N3CCNCC3)nc(-c3ccco3)c2CS1`, the Potency result was “inactive”.
On to `Cc1ccccc1NC(=O)COC(=O)c1cc(C)n(C2CC2)c1C`, for which the Potency result was “inactive”.
As for `COc1cc(C(c2c(O)c3ccccc3oc2=O)c2c(C)n(C)n(-c3ccccc3)c2=O)ccc1O` (configuration not stated), the entry is “inactive”; as for `CC(=O)c1ccc(OC(NC(=O)Cc2ccccc2)C(Cl)(Cl)Cl)cc1` (configuration not stated), “inactive”.
For the molecule `CSCCC(c1nnnn1C(C)(C)C)N1CCC(n2c(=O)[nH]c3ccccc32)CC1` (configuration not stated), the Potency entry is “inactive”.
Then `CC1CCCCN1Cc1cccnc1` (configuration not stated), with “inactive”; and `N#Cc1c(Cl)c(Cl)c(Cl)c(C#N)c1Cl`, with 0.251 µM (active).
As for `CCN(CC)C(=O)c1ccc(NC(=O)c2sccc2-c2ccccc2)cc1`, the Potency result is “inactive”.
In the case of `COc1ccc2cc1Oc1ccc(cc1)C[C@H]1c3cc(c(OC)cc3CCN1C)Oc1c(O)c(OC)cc3c1[C@H](C2)N(C)CC3`, the Potency was 7.94 µM (active).
As for `Cn1c(O)c(C=NCCCC(=O)O)c(=O)n(C)c1=O`, the entry is “inactive”.
Consider `COc1ccc2c(c1)NP(=S)(c1ccccc1)N2` (configuration not stated), for which the Potency entry was “inactive”.
On to `CC(C)CN1Cc2cc(N3CCCCC3)ccc2-n2nncc2C1`, for which the Potency result is “inactive”.
As for `CCn1cc(CN2CCCC(C(=O)c3cccc(C(F)(F)F)c3)C2)cn1` (configuration not stated), the entry is “inactive”; as for `COc1ccc2c(c1O)-c1cccc3c1[C@@H](C2)N(C)CC3`, “inactive”; as for `ClCCN(CCCl)c1ccc(C=Nc2ccc(/C=C/c3ccnc4ccccc34)cc2)cc1`, “inactive”.
In the case of `O=Cc1cn(Cc2ccc(F)cc2Cl)c2ccccc12`, the Potency was 8.91 µM (active).
Then `COc1c(O)ccc2c1-c1c3c(cc4c1C(C2)N(C)CC4)OCO3` (configuration not stated), with “inactive”; and `O=C(N/N=C/c1c(O)n(Cc2ccccc2)c(=O)[nH]c1=O)c1ccccc1`, with “inactive”; and `CC1=C(C(=O)Nc2ccccc2)S(=O)(=O)CCO1`, with “inactive”.
As for `O=C1CC(=O)N(Cc2ccccc2)C(=O)N1CCCCCCN1C(=O)CC(=O)N(Cc2ccccc2)C1=O`, the entry is “inactive”.
Turning to `CC(=O)C1(O)CCC2C3CCC4=C(Cl)C(=O)CCC4(C)C3CCC21C` (configuration not stated), the Potency result was “inactive”.
Turning to `COC(=O)C1=C(c2ccc(OCc3ccccc3)cc2)C[C@@H]2CC[C@H]1N2C(=O)NCc1cccc(F)c1`, the Potency entry is “inactive”.
For the molecule `CN(C(=O)c1cccc(NC(=O)Cc2cccc([N+](=O)[O-])c2)c1)C1CCCCC1`, the Potency was 20 µM (active).
As for `Cc1ncoc1C(=O)NCC1=C(c2cccc3ccccc23)C[C@@H]2CC[C@H]1N2Cc1ccco1`, the entry is “inactive”; as for `Cn1cc(/C=C/c2nc3ccccc3c(=O)n2-c2ccccc2)c2ccccc21`, “inactive”.
Consider `CC12CCC(O)CC1CCC1C2CCC2(C)C(C(=O)CC(O)C(F)(F)F)CCC12` (configuration not stated), for which the Potency result was “inactive”.
Consider `COc1ccc(C2C=C(C)Oc3c2c(=O)oc2ccccc32)cc1OC` (configuration not stated), for which the Potency entry is “inactive”.
Then `CNC(=O)N(C)c1nnc(C(C)(C)C)s1`, with “inactive”; and `CCOC(=O)CNC(=O)N1Cc2cc(N3CCCCC3)ccc2-n2nncc2C1`, with “inactive”.
As for `CCC(C)(O)C(=O)OC1C(=O)OC2CC3C(C)=CC(=O)C(O)C3(C)C3C4(O)OCC23C1C(C)C4O` (configuration not stated), the figure is 0.355 µM (active); as for `O=C(Oc1ccc2c(c1)CCC2)N1CCOCC1`, “inactive”; as for `COc1ccccc1OC(=O)c1ccc(C)c(S(=O)(=O)N2CCOCC2)c1`, “inactive”.
Regarding `O=C(O)c1cc[c]([Sb](=[O])([OH])[OH])cc1[N+](=O)[O-]`, the Potency result was “inactive”.
Turning to `O=c1c2ccccc2nc(CBr)n1-c1ccc(Cl)cc1`, the Potency entry is “inactive”.
Take `Cc1cccc(Cn2cccc(C(=O)Nc3ccc4c(c3)OCCO4)c2=O)c1`: the Potency was 10 µM (active).
In the case of `Cc1nnc(NC(=O)c2cccn(Cc3cccc(F)c3)c2=O)s1`, the Potency entry is “inactive”.
On to `CCOc1cccc(=NC2CCCCC2)c2c(C)[nH]c(C)c12`, for which the Potency was 10 µM (active).
Turning to `COC(=O)C1=C(c2cc3ccccc3s2)C[C@@H]2CC[C@H]1N2C(=O)NCCO`, the Potency result is “inactive”.
On to `C[C@H]1CN([C@@H](C)CO)C(=O)CCCn2nncc2CO[C@H]1CN(C)C(=O)Oc1cccc2ccccc12`, for which the Potency result is “inactive”.
Regarding `Cc1ccc(OC(=O)N(C)C[C@@H]2OCc3cnnn3CCCC(=O)N([C@H](C)CO)C[C@@H]2C)cc1`, the Potency result was “inactive”.
As for `O=C(O)/C=C/c1ccc2c(c1)OCO2`, the entry is “inactive”.

Source of the values: PubChem BioAssay AID588855 (National Center for Advancing Translational Sciences (NCATS), 2011).
